High-throughput results: PubChem, National Center for Advancing Translational Sciences (NCATS)
In the library only some 19% were active in any assay of this set; here they are far more common.
RORg inh – qHTS for inhibitors of ROR gamma transcriptional activity; AID 2551, 2010; 310,000 compounds, 5.4% hits; Potency, µM (top dose mostly 53.6 µM), without a hit: at the highest dose activity change, negative = inhibition, hits mostly inhibitors; Drosophila S2 Gal4-RORgamma UAS-luciferase reporter, 20 h; also: nearly all actives have a fitted effect of over 60% in size
Target sequence (P51450 whole entry, looked up, the tested form may be a part): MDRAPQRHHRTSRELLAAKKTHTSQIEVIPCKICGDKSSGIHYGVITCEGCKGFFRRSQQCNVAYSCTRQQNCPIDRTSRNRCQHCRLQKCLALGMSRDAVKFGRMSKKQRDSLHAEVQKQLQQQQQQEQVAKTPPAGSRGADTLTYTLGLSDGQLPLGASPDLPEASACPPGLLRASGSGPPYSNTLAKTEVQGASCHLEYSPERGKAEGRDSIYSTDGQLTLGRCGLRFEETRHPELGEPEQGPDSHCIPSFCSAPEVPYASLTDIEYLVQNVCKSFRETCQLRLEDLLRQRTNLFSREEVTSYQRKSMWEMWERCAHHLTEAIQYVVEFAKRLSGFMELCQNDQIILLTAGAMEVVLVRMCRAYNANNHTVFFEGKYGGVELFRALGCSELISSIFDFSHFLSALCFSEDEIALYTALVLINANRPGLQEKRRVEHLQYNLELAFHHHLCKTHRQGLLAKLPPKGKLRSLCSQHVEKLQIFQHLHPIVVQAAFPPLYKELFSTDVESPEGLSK
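Schneider cells (Drosophila), stable Gal4 DBD–ROR gamma + UAS-luc; 1 hr cmpd preincubation; Cu2+ induction 700 uM final; 20 hr ambient; luminescence.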
TDP1 block – qHTS Assay for Inhibitors of Tyrosyl-DNA Phosphodiesterase (TDP1) | recombinant TDP1, AlphaScreen DNA substrate cleavage | AID 485290, 2010 | 350,000 compounds, 0.28% hits | Potency, µM (series often up to 130 µM), for the others: at the highest dose activity change, negative = inhibition, usual class: inhibitors | Tyrosyl-DNA phosphodiesterase 1 (Homo sapiens), Q9NUW8; also: nearly all actives have a fitted effect of over 40% in size
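Recombinant human Tdp1 (E. coli-expressed, 1 nM final) preincubated with compounds 15 min at room temperature, then 5'-biotin/3'-phosphotyrosine-FITC DNA substrate (15 nM final) added for 5 min. AlphaScreen beads (10 ug/ml final) added 10 min; cleavage lowers signal.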
Gal4-VP16 FLuc – VP16 counterscreen qHTS for inhibitors of ROR gamma transcriptional activity; 310,000 compounds, 3.5% hits; Potency, µM (doses to about 53.6 µM), for the others: at the top dose activity, negative = inhibition, most hits filed as inhibitors; AID 2546, 2010; Drosophila S2 Gal4-VP16 UAS-luciferase, luminescence, 20 h;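 also: Gal4-VP16 expression switched on by copper sulfate through the metallothionein promoter; nearly all actives have a fitted effect of over 50% in size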
TDP1 cell noCPT – qHTS for Inhibitors of human tyrosyl-DNA phosphodiesterase 1 (TDP1): qHTS in cells in absence of CPT; DT40 Tdp1-/- hTDP1 cells, no CPT, ATP luminescence, 48 h; Potency, µM (series often up to 46.2 µM), for the others: at the top dose activity change, negative = growth inhibition, most hits filed as inhibitors; 420,000 compounds, 15% hits; also: nearly all actives have a fitted effect of over 55% in size
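Chicken DT40 Tdp1-/- cells complemented with human TDP1, screened without camptothecin (DMSO vehicle only), 400 cells/well. Compounds pin-transferred, cells incubated at 37 °C for at least 48 hr. Growth read as ATP-dependent luminescence (CellTiter-Glo, 30 min at RT).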
DT40 TDP1 CPT – qHTS for Inhibitors of human tyrosyl-DNA phosphodiesterase 1 (TDP1): qHTS in cells in presence of CPT; 420,000 compounds, 12% hits; Potency, µM (series often up to 46.2 µM), inactives show at the top dose activity change, negative = growth inhibition, hits mostly inhibitors; chicken DT40 Tdp1-/-;hTDP1 cells + 20 nM CPT, ATP luminescence, 48 h; also: nearly all actives have a fitted effect of over 55% in size
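Cell growth measured by CellTiter-Glo luminescence after a minimum 48 h, 37 C compound exposure with 20 nM CPT in Tdp1-knockout DT40 cells stably expressing hTDP1, seeded 400/well; qHTS titration format.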
* = called active by the depositor; u = inconclusive; x = not tested or not shown; [ ] = remark or other dose. Calls follow the shape of the dose curve; as a rule, active = well fitted curve in the direction sought with a large enough effect; inconclusive = small, poorly fitted or top-dose-only effect, or another doubt; inactive = no such curve, though single readings can be large; an effect the other way counts as inactive or inconclusive. % is scaled to controls: 0 for no effect and ±100 for the full control effect; potency is read from the fitted curve at half-maximal effect.

SMILES	RORg inh	TDP1 block	Gal4-VP16 FLuc	TDP1 cell noCPT	DT40 TDP1 CPT
CCOC(=O)CNC(=O)CSc1nnc(NC(=O)c2ccc(C)cc2)s1	5.6µM*	1%	6.3µM*	-4%	18%
CCCn1c(CCC(=O)Nc2cc(OC)cc(OC)c2)nc2cccnc21	x	6%	x	23µM*	u
Clc1ccc(CCNC(c2nnc(-c3ccccc3)o2)c2ccccc2Cl)cc1 (centres undefined)	x	-2%	x	23µM*	18µM*
COc1ccccc1NS(=O)(=O)c1cc(N/C(=N\S(=O)(=O)c2ccccc2)c2ccc(F)cc2)ccc1Cl	u	-3%	0%	x	18µM*
Cc1nc2sccn2c(=O)c1S(=O)(=O)N1CCN(c2ccc(F)cc2)CC1	-9%	-3%	3%	-7%	-3%
COc1ccc(C2c3c(n(C)c4ccccc34)C(=O)N2CC(=O)Nc2cccc(F)c2)cc1 (centres undefined)	x	3%	x	u	u
CCN(N)C(=S)Nc1ccc(F)cc1	u	5%	-3%	-2%	12%
COCCNc1nc(NCCN2CCNC2=O)c2sc(-c3ccccc3)cc2n1	x	x	x	21µM*	26µM*
O=C1C[C@H]2C=CCc3cccc(c32)CN1Cc1ccc(Br)cc1	x	x	x	11µM*	u
COc1ccc(Cc2c(-c3ccc(F)cc3)nc3c(C)cc(Br)cn23)c(C)c1	x	x	x	18µM*	u
COc1ccc(NC(=O)c2cccc(S(=O)(=O)N3CCc4ccccc43)c2)c(OC)c1	x	x	x	-5%	7%
Cn1cccc1/C=N/n1c(-c2ccccc2)n[nH]c1=S	14µM*	7%	u	-5%	-7%
C=CCn1nnnc1SCC(=O)Nc1cccc(OC)c1	19%	10%	17%	-11%	-1%
CCNC(=S)N(CCN(C)C)Cc1cc2cc3c(cc2[nH]c1=O)OCO3	-14%	x	-12%	9%	4%
O=C(Nc1cccc(-n2cnnn2)c1)C1CCCN(Cc2cccc(C(F)(F)F)c2)C1 (centres undefined)	u	0%	-27%	18µM*	13µM*
CCc1ccc(CN(C)C(=O)c2cc(S(=O)(=O)N3CCN(CC)CC3)ccc2Cl)cc1	x	1%	x	18µM*	u
CCCCN1C(=O)c2[nH]nc(-c3ccccc3O)c2C1c1ccc(C(C)(C)C)cc1 (centres undefined)	x	7%	x	13µM*	21µM*
c1ccc2c3c([nH]c2c1)-c1[nH]ncc1CC3	20%	3%	26%	u	16µM*
Cc1ccc(-n2ncc3c(NCc4ccccc4)ncnc32)cc1C	x	3%	x	u	u
CCc1nc2c(OCc3ccccc3)cccn2c1N(C)C(=O)c1ccc(OC)cc1	x	x	x	u	-23%
COc1ccc(CNC(=O)CSc2n[nH]c(C)c2[N+](=O)[O-])cc1	-10%	6%	-7%	-1%	4%
O=c1c2ccccc2nc(N/N=C/c2c(O)ccc3ccccc23)n1O	0.89µM*	8%	13µM*	5.2µM*	3.7µM*
Cc1cccc(Cn2c(=O)n(-c3cc(C)cc(C)c3)c(=O)c3oc4ccccc4c32)c1	x	-5%	x	12µM*	8.2µM*
O=[N+]([O-])c1ccc(/C=C2\C=C(C(O)c3ccc([N+](=O)[O-])cc3)c3ccccc32)cc1 (centres undefined)	x	x	x	4.5µM*	6.3µM*
O=C(c1ccco1)N1CCN(C(=O)C(Sc2ccccc2)c2ccccc2)CC1 (centres undefined)	-2%	2%	-13%	u	16µM*
SMILES	RORg inh	TDP1 block	Gal4-VP16 FLuc	TDP1 cell noCPT	DT40 TDP1 CPT
COc1ccc(C)cc1NC(=O)NCc1ccc2c(c1)CCN2C(=O)c1ccccc1	x	0%	x	21µM*	23µM*
O=C1c2ccccc2CCC12N=NCC2c1ccc(Cl)cc1 (centres undefined)	24%	-1%	3%	u	-1%
CN1CCCC1CCNc1ccc2c(=O)c3ccccc3oc2c1 (centres undefined)	u	x	u	18µM*	u
COCCN(Cc1cccs1)S(=O)(=O)c1cc(-c2cc(C)no2)ccc1C	x	-5%	x	21µM*	u
O=C1NC[C@@H](c2ccccc2)OC(=O)[C@@H](Cc2ccc(F)cc2)C/C=C\C[C@@H]1CC(=O)N(CCO)Cc1ccccc1	x	1%	x	16µM*	u
CCN(C(=O)COC(=O)c1ccc([N+](=O)[O-])o1)c1cccc2ccccc12	x	5%	x	-5%	-28%
CCN1CCN(CCCNC(=O)c2cc3c(=O)n(CC)c4ccccc4c3s2)CC1	x	2%	x	u	u
N#C/C(=C(/O)c1cccs1)c1nnc2n1CCCCC2	10µM*	-1%	u	-1%	0%
COc1cccc(NC(=O)C2CCN(S(=O)(=O)c3ccc4c(c3)NC(=O)C(C)S4)CC2)c1 (centres undefined)	u	3%	u	21µM*	21µM*
Nc1nc2ccc(S(=O)(=O)N3CCCCC3)cc2s1	13µM*	4%	u	9.2µM*	8.2µM*
CCOc1ccc(S(=O)(=O)NCCc2csc(-c3ccc(Cl)cc3)n2)cc1	x	2%	x	5.8µM*	6.5µM*
Cc1ccc2c(c1)C(c1ccccc1)N(C(=O)c1ccccc1[N+](=O)[O-])CC(=O)N2 (centres undefined)	4%	x	2%	9.2µM*	12µM*
S=c1[nH]nc(C2CCCCC2)n1/N=C/c1ccccn1	-13%	3%	-10%[10 µM]	1%	-3%
CC(=O)Nc1ccccc1P(=O)(c1ccccc1)c1ccccc1OC(C)=O (centres undefined)	0%	6%	-8%	-2%	20%
CC(C)c1ccc(/C=N/NC(=O)c2ccc(-n3cnnn3)cc2)cc1	x	-11%	x	12µM*	u
CCS(=O)(=O)c1ncc(Cl)c(C(=O)Nc2ccc(C)cc2)n1	5µM*	2%	2µM*	1.8µM*	1.6µM*
CCOc1ccc(NC(=O)CSC2=NN3CCCC(=O)N=C3S2)cc1	-12%	4%	2%	u	u
CS(=O)(=O)c1ccc(NC(=O)CCN2C(=O)NC3(CCCC3)C2=O)cc1	x	1%	x	7%	12%
Cn1nc(-c2ccccn2)nc2c(=O)n(C)c(=O)nc1-2	0.45µM*	-1%	0.56µM*	0.52µM*	0.65µM*
CC(=O)c1cccc(NC(=O)c2ccc3ccccc3c2)c1	u	x	u	-22%	-30%
